VHR inh abs = inhibitors of human VHR1 phosphatase (DUSP3); actives 0.52% (n = 290,000); recombinant VHR phosphatase, pNPP absorbance; inhibition, % at 13.3 µM; P51452; in the data active = inhibition above about 50%
Target sequence (P51452 whole entry, looked up): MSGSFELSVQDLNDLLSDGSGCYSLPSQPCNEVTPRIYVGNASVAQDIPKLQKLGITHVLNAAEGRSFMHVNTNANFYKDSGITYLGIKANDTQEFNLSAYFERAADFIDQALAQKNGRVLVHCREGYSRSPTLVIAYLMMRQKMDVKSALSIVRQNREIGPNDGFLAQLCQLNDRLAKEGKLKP
BoNT A protease = inhibitors of Botulinum neurotoxin A light chain protease; inhibition, % at 10 µM; actives 0.17% (n = 360,000); multiplex microsphere protease substrate cleavage, flow cytometry; AID 588499
Anthrax LF prot = anthrax lethal factor protease inhibition; P15917; multiplex microsphere protease cleavage assay, LF; inhibition, % at 10 µM; actives 0.12% (n = 360,000)
Autofluor counter = counter-screen for toxin protease inhibitors: compound fluorescence; compound autofluorescence counterscreen, microsphere flow cytometry; stronger effect = higher value; fluorescence intensity (concentration not given with the values); actives 3.1% (n = 360,000); AID 624483; in the data active = fluorescence intensity above about 16000; inconclusive = no clear call, values can overlap the other calls
BoNT-F LC inh = BoNT F light chain protease inhibition | actives 0.22% (n = 360,000) | Multiplex microsphere protease cleavage assay, flow cytometry | AID 588497 | inhibition, % at 10 µM; in the data active = inhibition above about 35%, passing the limit was not always enough; inconclusive = no clear call, values can overlap the other calls
MazF activator = activators of E. coli MazEF toxin-antitoxin RNase; actives 0.32% (n = 350,000); P0AE70; FAM/BHQ RNA-DNA oligo cleavage fluorescence, 5 h; AID 504720; activation, % at 20 µM; in the data active = activation above about 50%
Target sequence (P0AE70 whole entry, looked up): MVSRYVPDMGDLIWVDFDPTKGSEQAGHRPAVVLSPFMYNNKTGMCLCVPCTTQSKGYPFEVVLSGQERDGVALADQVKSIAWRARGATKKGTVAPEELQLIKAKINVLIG
Hits are given with their value; . = inactive; ? = inconclusive; / = not tested or not shown. The list is not random: actives were taken first. Their share in the collection is about 4.1%. Rule as the data show it, unless noted: active = inhibition above about 30%; inconclusive = no clear call, values can overlap the other calls; inactive = below that.

SMILES	VHR inh abs	BoNT A protease	Anthrax LF prot	Autofluor counter	BoNT-F LC inh	MazF activator
CCOC(=O)CNC(=O)COc1coc(CN2CCN(c3ccccc3F)CC2)cc1=O	.	38	.	.	.	.
Cc1cccc(-n2nnnc2SCC(=O)c2cc(C)n(Cc3ccco3)c2C)c1	.	?	.	22516	.	.
CCOc1ccc(OCCCCn2cnc3ccccc3c2=O)cc1	.	.	.	.	.	.
Cc1ccc(C(=O)Nc2cccc(C(=O)N/N=C/c3ccc(F)cc3)c2)cc1	.	.	.	.	.	63
O=C(Cn1ncc2c([nH]c3ccccc32)c1=O)N1CCN(c2ccc(F)cc2)CC1	51	.	.	.	.	.
COC(=O)c1cccnc1-n1c(=O)c2cccnc2n(Cc2cccc([N+](=O)[O-])c2)c1=O	.	.	.	.	.	.
O=C1CC(c2ccc3c(c2)OCO3)c2cc3c(cc2N1)OCO3 (configuration not stated)	.	.	.	.	.	.
O=c1[nH]c(=S)n(Cc2ccc(F)cc2)c(O)c1C=NCc1cccnc1	.	.	.	16199	.	.
COc1ccc(NC(=O)c2cc(C3CCCCN3S(=O)(=O)Cc3ccccc3)on2)c(C)c1 (configuration not stated)	/	.	.	.	.	/
COc1cccc(C2=CC(c3ccc(N(C)C)cc3)n3nnnc3N2)c1 (configuration not stated)	.	.	.	16376	.	182
COc1ccc(N(CC(=O)NCC2CCCO2)S(=O)(=O)c2c(C)noc2C)cc1 (configuration not stated)	.	?	.	23408	.	.
COc1ccc(OC)c(C(O)c2ncc(-c3cccc4ccccc34)[nH]2)c1 (configuration not stated)	/	.	.	.	.	/
O=C(NCCCN1CCOCC1)c1cc(-c2ccc(Br)cc2)on1	.	.	.	18589	.	.
COc1ccc(S(=O)(=O)N(CC(=O)NCc2ccncc2)Cc2ccccc2)cc1	.	.	.	.	.	.
COCCNC(=O)c1ccc(CS(=O)(=O)c2cccc(C(F)(F)F)c2)o1	.	.	.	.	.	.
CC1CC(c2ccccc2)n2nc(NC(=O)c3ccco3)nc2N1 (configuration not stated)	.	.	.	.	?	.
CC(Sc1nc(-c2ccccc2)cc(=O)[nH]1)C(=O)O (configuration not stated)	.	.	.	24389	.	.
CCOC(=O)c1c(CN2CCCCC2C)oc2ccc(OC)cc12 (configuration not stated)	.	.	.	22711	.	.
O=C(Cc1ccccc1[N+](=O)[O-])OCC(=O)c1ccccc1Br	/	/	/	/	/	.
COCCNC(=O)Cn1nc(-c2ccccc2OC)ccc1=O	.	.	.	22415	.	.
COc1ccc(C(=O)NCCCc2ccccc2)cc1OC	.	.	.	.	?	.
O=C(CSc1nnc(Cc2ccccc2)n1Cc1ccco1)NC12CC3CC(CC(C3)C1)C2	.	?	.	23614	.	.
CCCCNC(=O)c1ccc(CS(=O)(=O)c2cccc(C(F)(F)F)c2)o1	.	.	.	21163	.	.
Cn1c(CN2CCCC2)nc2cc(NC(=O)c3ccc(Cl)cc3)ccc21	.	.	.	.	.	.
Cn1c(N/N=C/c2cc3ccccc3nc2Cl)nc2ccccc21	.	.	.	.	.	207
SMILES	VHR inh abs	BoNT A protease	Anthrax LF prot	Autofluor counter	BoNT-F LC inh	MazF activator
COC(=O)CN(C)C1CC(=O)N(c2ccc(Cl)cc2)C1=O (configuration not stated)	.	.	.	22599	.	.
COc1cccc(/C=N/n2cnc3ccccc32)c1OC	.	.	.	16900	.	.
COc1cc2oc(=O)cc(-c3ccc(-c4ccc(N(C)C)cc4)cc3)c2c(OC)c1OC	/	.	.	.	.	.
C(=N\Nc1ncnc2sc3c(c12)CCC3)/c1ccncc1	50	.	.	.	.	.
CCNC(=S)N/N=C/c1sc(N2CCCCC2)nc1-c1cccs1	.	?	?	.	?	257
Cc1cc(C)c2oc(=O)cc(CN3CCC(C)CC3)c2c1	.	.	.	.	.	.
CN(C)C(CNc1ncnc2sccc12)c1cccs1 (configuration not stated)	.	.	.	.	.	.
COC(=O)[C@H]1C[C@H](OC(=O)NC2CC2)[C@@]2(O)CN(S(=O)(=O)c3ccc(C)cc3)CC2[C@H]1C(=O)OC (some centres not stated)	/	.	.	.	.	.
CCOC(=O)N1CCN(c2c(F)cc3[nH]c(=S)[nH]c3c2Br)CC1	.	.	.	.	.	.
Cc1ccccc1NC(=S)NNC(=O)c1ccco1	.	.	.	.	.	.
COc1ccc(-n2c(C)cc(C)c(C(C)=O)c2=S)cc1	.	.	.	.	.	.
Nn1c(SCC(=O)Nc2ccc(F)cc2)nnc1-c1cccnc1	.	?	.	19014	.	.
Cc1cccc(OCC(=O)NS(=O)(=O)c2ccc(Br)cc2)c1	.	.	.	.	.	.
COC(=O)C1CCN(C(=O)c2ccc(Cl)c(S(=O)(=O)NCc3cccnc3)c2)CC1	.	?	.	23363	.	.
Cc1noc(C)c1C(=O)N1CCN(Cc2ccccc2)CC1	.	.	.	.	.	.
N#C/C(=C(/O)c1ccc(C(=O)c2ccccc2)cc1)c1nc2ccccc2[nH]1	.	.	.	.	.	.
O=C(NCc1ccc(F)cc1)c1noc2c1CCCC2	.	.	.	19451	.	.
Cc1nc2c(C(=O)NCc3ccc4c(c3)OCO4)c[nH]n2c(=O)c1Cl	.	.	.	25275	.	.
CCOc1ccccc1N1CCN(Cc2ccc(Br)s2)CC1	.	.	.	.	.	.
O=C(NCc1ccccc1Cl)C1CCCN1S(=O)(=O)c1ccccc1F (configuration not stated)	.	.	.	.	.	.
COc1ccc(OC)c(S(=O)(=O)Nc2cccc(F)c2)c1	.	.	.	16709	.	.
CCc1ccc2c(c1)C(c1cccs1)=NNC(c1cccnc1)=N2	.	?	.	19854	.	.
O=C(NC(=S)NCCN1CCOCC1)c1ccc(Cl)cc1	.	.	.	.	54	.
CC(=O)c1ccc(OC(=O)c2cccs2)cc1	.	.	.	24802	.	.
O=C(COc1ccccc1Br)NCc1ccccn1	.	.	.	22895	.	.
SMILES	VHR inh abs	BoNT A protease	Anthrax LF prot	Autofluor counter	BoNT-F LC inh	MazF activator
CCOc1cc([C@H]2[C@@H]3CCCC[C@]3(O)CCN2CC(=O)NCc2ccco2)ccc1O	.	.	.	22611	.	.
CC1=C(C(=O)OCc2ccccc2)C(/C=C/c2ccccc2)NC(=S)N1 (configuration not stated)	.	.	.	.	.	.
COC(=O)c1ccc(N=C(c2ccccc2)c2c(O)n(C)c(=O)n(C)c2=O)cc1	.	.	.	.	.	.
CC(C)OC(=O)c1nn2c(C(F)(F)F)cc(-c3ccc(Br)o3)nc2c1Br	.	.	.	20340	.	350.7
CCC(Sc1nc2ccccc2o1)C(=O)O (configuration not stated)	.	.	.	.	.	.
O=C(Nc1ccc(F)cc1)Nc1ccc(Cl)cn1	.	.	.	18496	.	.

Assay outcomes: PubChem, several laboratories
